This passage reports outcome and AC50 results from PubChem BioAssay (EPA / NIEHS).

Structures are written as SMILES. Where “and” joins values, the source holds several entries; their conditions need not be identical. Identical values can stand only once. Results filed as inconclusive are left out. Calls of active or inactive are those of the source. The calls were made as follows, unless noted: active = hit-call score of the fitted dose curve at least 0.9, where 1 is the maximum; inconclusive = response in the unintended direction; inactive = score below 0.9.

Sequence of Androgen receptor (Homo sapiens) (P10275 whole entry, looked up, the tested form may be a part): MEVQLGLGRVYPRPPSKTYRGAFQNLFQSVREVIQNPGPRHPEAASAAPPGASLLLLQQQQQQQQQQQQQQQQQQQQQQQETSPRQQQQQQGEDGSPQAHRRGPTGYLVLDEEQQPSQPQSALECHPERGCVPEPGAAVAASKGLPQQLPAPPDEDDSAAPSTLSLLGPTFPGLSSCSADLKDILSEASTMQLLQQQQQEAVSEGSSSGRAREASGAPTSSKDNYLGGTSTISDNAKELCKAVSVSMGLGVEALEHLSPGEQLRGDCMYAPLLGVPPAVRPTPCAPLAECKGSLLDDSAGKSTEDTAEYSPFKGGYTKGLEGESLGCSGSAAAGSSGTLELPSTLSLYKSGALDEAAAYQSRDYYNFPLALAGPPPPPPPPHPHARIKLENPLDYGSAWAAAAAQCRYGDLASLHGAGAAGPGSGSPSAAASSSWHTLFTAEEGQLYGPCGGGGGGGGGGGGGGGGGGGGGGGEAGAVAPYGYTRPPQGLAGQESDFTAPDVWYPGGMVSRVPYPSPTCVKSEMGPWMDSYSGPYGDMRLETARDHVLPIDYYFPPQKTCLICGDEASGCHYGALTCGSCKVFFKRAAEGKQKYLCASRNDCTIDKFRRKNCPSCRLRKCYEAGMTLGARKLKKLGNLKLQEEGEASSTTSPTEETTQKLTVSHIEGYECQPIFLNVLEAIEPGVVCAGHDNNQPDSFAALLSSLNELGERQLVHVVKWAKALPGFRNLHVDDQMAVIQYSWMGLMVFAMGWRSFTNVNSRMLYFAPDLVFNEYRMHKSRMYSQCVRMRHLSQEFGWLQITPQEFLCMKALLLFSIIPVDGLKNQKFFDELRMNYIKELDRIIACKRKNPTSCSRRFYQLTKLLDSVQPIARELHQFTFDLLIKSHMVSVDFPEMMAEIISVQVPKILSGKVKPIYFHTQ
Sequence of human Fibroblast Growth Factor Receptor 1 (FGFR1), FGFR1 (gene 2260) (P11362 whole entry, looked up): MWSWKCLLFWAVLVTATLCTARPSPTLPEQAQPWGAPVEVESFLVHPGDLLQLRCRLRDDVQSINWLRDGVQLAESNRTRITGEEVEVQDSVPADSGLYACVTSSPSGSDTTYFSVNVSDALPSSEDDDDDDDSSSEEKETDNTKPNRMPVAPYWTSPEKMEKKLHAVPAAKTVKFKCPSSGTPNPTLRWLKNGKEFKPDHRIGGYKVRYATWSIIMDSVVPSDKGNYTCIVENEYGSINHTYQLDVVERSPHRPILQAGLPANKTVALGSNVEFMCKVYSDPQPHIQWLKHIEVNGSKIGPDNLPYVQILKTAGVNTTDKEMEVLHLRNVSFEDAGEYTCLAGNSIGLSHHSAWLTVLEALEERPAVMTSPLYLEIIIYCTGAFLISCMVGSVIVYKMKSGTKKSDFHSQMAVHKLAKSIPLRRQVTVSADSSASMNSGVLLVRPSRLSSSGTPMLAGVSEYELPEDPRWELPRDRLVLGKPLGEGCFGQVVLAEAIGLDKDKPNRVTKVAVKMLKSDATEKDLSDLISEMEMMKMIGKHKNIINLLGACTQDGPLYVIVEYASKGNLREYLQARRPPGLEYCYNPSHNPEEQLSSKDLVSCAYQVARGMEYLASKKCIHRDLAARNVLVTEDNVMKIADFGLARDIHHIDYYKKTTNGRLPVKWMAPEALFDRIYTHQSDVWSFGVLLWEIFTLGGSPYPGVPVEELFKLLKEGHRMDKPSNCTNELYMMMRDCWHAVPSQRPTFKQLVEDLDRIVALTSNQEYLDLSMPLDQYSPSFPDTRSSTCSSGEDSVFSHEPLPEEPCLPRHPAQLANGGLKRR
Sequence of human CYP4F12, CYP4F12 (gene 66002) (Q9HCS2 whole entry, looked up): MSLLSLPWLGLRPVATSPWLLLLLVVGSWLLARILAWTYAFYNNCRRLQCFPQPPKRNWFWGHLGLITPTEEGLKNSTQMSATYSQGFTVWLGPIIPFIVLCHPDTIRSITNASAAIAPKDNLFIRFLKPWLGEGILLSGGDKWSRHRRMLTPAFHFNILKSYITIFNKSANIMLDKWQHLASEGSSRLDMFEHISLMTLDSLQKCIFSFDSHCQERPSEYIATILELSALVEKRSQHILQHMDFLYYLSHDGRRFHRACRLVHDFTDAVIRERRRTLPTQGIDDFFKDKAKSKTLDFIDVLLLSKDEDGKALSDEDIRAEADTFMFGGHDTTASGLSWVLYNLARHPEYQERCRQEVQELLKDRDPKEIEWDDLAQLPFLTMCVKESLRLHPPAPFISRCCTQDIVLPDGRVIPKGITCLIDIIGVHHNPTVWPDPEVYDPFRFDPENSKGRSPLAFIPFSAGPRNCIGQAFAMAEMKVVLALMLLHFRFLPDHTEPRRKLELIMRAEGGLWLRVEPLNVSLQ

One experiment concerns the target Androgen receptor (Homo sapiens) (UniProt P10275). The experiment can be described thus: ATG_AR_TRANS: Attagene TRANS-FACTORIAL HepG2 Assay for human Androgen Receptor (AR) (AID 2282973). The conditions noted are these: HepG2 Attagene TRANS-FACTORIAL AR reporter transcription. The method, boiled down:
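Transcriptional activity of an exogenous AR–Gal4 fusion read as GAL4-UAS reporter transcript levels in transfected human HepG2 cells after 24 h dosing. Detection via RT-PCR, 6-FAM labelling, HpaI digest and capillary electrophoresis; increase over DMSO baseline.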
As for `NC(=O)C(F)(F)C(F)(F)C(F)(F)F`, the outcome was inactive. For `COC(=O)CSc1cc(N=c2sc(=O)n3n2CCCC3)c(F)cc1Cl`, the compound was called inactive.

As to `Brc1cc(Br)c(Oc2c(Br)cc(Br)c(Br)c2Br)cc1Br`, the call was inactive.

For the compound `O=C(O)c1cc(Cl)cc([N+](=O)[O-])c1Cl`, the call was inactive. Still for that read-out and setting: to `O=c1c(-c2ccc(O)cc2)coc2cc(O)cc(O)c12` belongs “inactive”. `CC(=O)O[C@@H]1CC2CCC1(C)C2(C)C` (stereo not given in full): the call was inactive. In the case of `O=C(Nc1ccccc1)c1cc([N+](=O)[O-])ccc1Cl`, the outcome was inactive.

`CC1(C)[C@H](C(=O)OCc2cccc(Oc3ccccc3)c2)[C@@H]1C=C(Cl)Cl`: the call was inactive. On to `O=C(O)C(F)(F)C(F)(F)C(F)(F)F`, for which the call was inactive.

Turning to `CCCCCCCCCC(C)=O`, the compound was classed as inactive. For the compound `CC1(C)C(=O)N(Br)C(=O)N1Br`, the compound was called inactive. For the compound `O=C1OC(=O)C(F)(F)C1(F)F`, the compound was called inactive. Turning to `CC(C)CC(=O)CC(C)CC(C)C` (stereo not given), the compound was called inactive. The same measure, in the same setting: to `C[Si](C)(C)C(F)(F)C(F)(F)C(F)(F)F` belongs “inactive”. As for `CCCCCCCCCCCCC[N+](C)(C)Cc1ccccc1`, the compound was called inactive. With `Cc1cccc(C)n1`, the outcome was inactive.

The target in another experiment is Cytochrome P450 2C18 (Homo sapiens) (UniProt P33260). The experiment can be described thus: NVS_ADME_hCYP2C18: NovaScreen (NVS) CYP450-related Enzyme Activity (ADME) Assay for human CYP2C18 (AID 2283103; active = hit-call score of the fitted dose curve at least 0.9, where 1 is the maximum; inactive = score below 0.9).
Sequence of Cytochrome P450 2C18 (Homo sapiens) (P33260 whole entry, looked up): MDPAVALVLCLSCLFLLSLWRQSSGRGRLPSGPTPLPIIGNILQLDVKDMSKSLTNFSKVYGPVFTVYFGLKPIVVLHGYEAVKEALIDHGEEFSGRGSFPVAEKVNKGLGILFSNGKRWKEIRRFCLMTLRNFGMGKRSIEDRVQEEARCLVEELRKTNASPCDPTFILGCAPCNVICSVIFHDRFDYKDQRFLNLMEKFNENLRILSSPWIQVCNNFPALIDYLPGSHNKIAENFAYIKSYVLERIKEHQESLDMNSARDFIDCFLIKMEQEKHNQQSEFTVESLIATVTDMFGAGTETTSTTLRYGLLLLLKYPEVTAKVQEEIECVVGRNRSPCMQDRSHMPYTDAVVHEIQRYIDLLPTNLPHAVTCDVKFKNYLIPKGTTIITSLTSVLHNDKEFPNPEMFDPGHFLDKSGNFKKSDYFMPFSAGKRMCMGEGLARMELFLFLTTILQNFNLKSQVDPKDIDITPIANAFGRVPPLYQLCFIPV
Settings: not given
The method, boiled down: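 Cell-free recombinant human CYP2C18 with fluorogenic substrate; fluorescence intensity read 0.5 h after dosing. Single-point screen at 10 uM in duplicate, then concentration-response up to 20 uM; loss of signal fitted against acetonitrile baseline.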
Take `CCN(CC)CCOc1ccc(C(=C(Cl)c2ccccc2)c2ccccc2)cc1`: the AC50 is 11.4 µM (active) and 4.62 µM (active). Same read-out and setting: under `CCCCOCCOCCOCc1cc2c(cc1CCC)OCO2` stands 4.47 µM (active).

With `Cc1nn(C)c(Oc2ccccc2)c1C=NOCc1ccc(C(=O)OC(C)(C)C)cc1`, the outcome was inactive.

For `CC(C)(c1ccc(O)cc1)c1ccc(O)cc1`, the AC50 was 6.12 µM (active) and 7.43 µM (active). With `COC(=O)CSc1cc(N=c2sc(=O)n3n2CCCC3)c(F)cc1Cl`, the compound was called inactive. Consider `O=c1c(-c2ccc(O)cc2)coc2cc(O)cc(O)c12`, for which the call was inactive.

A further experiment has as its target human CYP4F12, CYP4F12 (gene 66002) (UniProt Q9HCS2). The experiment can be described thus: NVS_ADME_hCYP4F12: NovaScreen (NVS) CYP450-related Enzyme Activity (ADME) Assay for human CYP4F12 (AID 2283111).
Settings: not given
The method, boiled down: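 Cell-free fluorescence assay of recombinant human CYP4F12 activity on a specific substrate, read 0.5 h after dosing. Primary screen in duplicate at 10 uM, then concentration series for actives; loss of signal fitted against acetonitrile negative control.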
Turning to `CCCCCCCCCC(=O)O`, the AC50 is 2.83 µM (active). With `CSc1ccc(Oc2ccc(S(N)(=O)=O)cc2CN(C)C)cc1C`, the AC50 is 8.72 µM (active).

Turning to `Cc1nc(-c2ccc3c(c2)CCN(CCC2CCC(NC(=O)/C=C/c4ccc(F)cc4)CC2)CC3)no1` (stereo not given), the outcome was inactive. Turning to `CC(C)(c1ccc(O)cc1)c1ccc(O)cc1`, the AC50 was 4.07 µM (active). Consider `CC1(C)C(=O)N(Br)C(=O)N1Br`, for which the AC50 is 2.18 µM (active).

For another experiment, the target named is rat CYP2D1, Cyp2d1 (gene 266684) (UniProt P10633). The experiment can be described thus: NVS_ADME_rCYP2D1: NovaScreen (NVS) CYP450-related Enzyme Activity (ADME) Assay for rat CYP2D1 (AID 2283122).
Sequence of rat CYP2D1, Cyp2d1 (gene 266684) (P10633 whole entry, looked up): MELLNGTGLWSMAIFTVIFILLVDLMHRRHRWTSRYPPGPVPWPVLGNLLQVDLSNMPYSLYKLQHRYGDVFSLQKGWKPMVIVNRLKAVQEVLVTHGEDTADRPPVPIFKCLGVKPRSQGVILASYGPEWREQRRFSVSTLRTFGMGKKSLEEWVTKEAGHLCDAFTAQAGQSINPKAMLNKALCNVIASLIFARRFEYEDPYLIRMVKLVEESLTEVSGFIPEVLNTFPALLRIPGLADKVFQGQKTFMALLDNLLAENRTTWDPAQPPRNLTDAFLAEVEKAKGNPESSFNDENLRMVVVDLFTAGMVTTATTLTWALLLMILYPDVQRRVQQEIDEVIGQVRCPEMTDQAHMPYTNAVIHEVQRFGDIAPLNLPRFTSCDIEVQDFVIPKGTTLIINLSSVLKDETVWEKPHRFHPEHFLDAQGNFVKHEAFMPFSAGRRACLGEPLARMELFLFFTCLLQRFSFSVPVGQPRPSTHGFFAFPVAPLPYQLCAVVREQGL
Settings: not given
On the procedure: NVS_ADME_rCYP2D1 is a biochemical, single-readout assay that uses extracted gene-proteins in a cell-free assay. Measurements were taken 0.75 hour after chemical dosing in a 96-well plate.NVS_ADME_rCYP2D1 is one of one assay component(s) measured or calculated from the NVS_ADME_rCYP2D1 assay. It is designed to make measurements of enzyme activity, a form of enzyme reporter, as detected with fluorescence intensity signals by Fluorescence technology.Data from the assay component NVS_ADME_rCYP2D1 was analyzed into 1 assay endpoint. This assay endpoint, NVS_ADME_rCYP2D1, was analyzed in the positive analysis fitting direction relative to Acetonitrile as the negative control and baseline of activity. Using a type of enzyme reporter, loss-of-signal activity can be used to understand changes in the enzymatic activity as they relate to the gene Cyp2d1. Furthermore, this assay endpoint can be referred to as a primary readout, because this assay has produced multiple assay endpoints where this one serves a enzymatic activity function. To generalize the intended target to other relatable targets, this assay endpoint is annotated to the cyp intended target family, where the subfamily is xenobiotic metabolism.
Binding assays used specific radioligands (tritiated, iodinated) with non-radioactive competitive displacement ligands in agonist or antagonist protocols (as indicated) and various reference compounds and inhibitors to titrate specific binding to receptors and transporters. Most enzyme assays (CYPs, kinases, phosphatases, proteases, HDACs) used recombinant protein and specific substrates (fluorescence mostly, some colorimetric and radioactive) and inhibitors, followed by a biochemical separation of substrate and product. All assays for the biochemical HTS were initially run in duplicate at a single concentration (10 uM for CYP450 assays and 25 uM for all others). Assay-chemical combinations meeting a pre-defined threshold (e.g., 30% inhibition and other criteria defined below) were then run in singleton concentration-response format with maximum concentration of 20 uM for CYPs and 50 uM for all others. Each assay was run with positive and negative controls, and concurrent controls on every plate. The follow-up (secondary) screen tested active chemical-pairs in concentration series, as well as a few additional assays not tested in the primary screen, some selected negative inactives, and several cases re-run in the concentration series for confirmatory purposes.
On to `CCCCOCCOCCOCc1cc2c(cc1CCC)OCO2`, for which the AC50 is 5.69 µM (active).

For the compound `Cc1nn(C)c(Oc2ccccc2)c1C=NOCc1ccc(C(=O)OC(C)(C)C)cc1`, the outcome was inactive. In the case of `CC(C)(c1ccc(O)cc1)c1ccc(O)cc1`, the AC50 was 10 µM (active).

The next experiment concerns the target human Fibroblast Growth Factor Receptor 1 (FGFR1), FGFR1 (gene 2260) (UniProt P11362). The experiment can be described thus: NVS_ENZ_hFGFR1: NovaScreen (NVS) Enzymatic Assay for human Fibroblast Growth Factor Receptor 1 (FGFR1) (AID 2283159).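 As to AC50: hits lower the signal so potencies describe inhibitors of the kinase.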
Settings: not given
The method, boiled down: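 Cell-free recombinant kinase with fluorescent substrate, product separated by electrophoretic mobility shift; read 1 hour after dosing, loss of signal relative to DMSO. Initial screen in duplicate at 25 uM, actives followed in concentration series.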
`CCN(CC)CCOc1ccc(C(=C(Cl)c2ccccc2)c2ccccc2)cc1`: the AC50 is 27.1 µM (active). As for `CCCCCCCCCC(=O)O`, the compound was classed as inactive. `CSc1ccc(Oc2ccc(S(N)(=O)=O)cc2CN(C)C)cc1C`: the result was inactive.

Take `Cc1nc(-c2ccc3c(c2)CCN(CCC2CCC(NC(=O)/C=C/c4ccc(F)cc4)CC2)CC3)no1` (stereo not given): the AC50 was 5.82 µM (active).

The next experiment deals with bovine Gamma-Aminobutyric Acid Type A Receptor BDZ, alpha 1 site (GABARa1), GABRA1 (gene 780973) (UniProt P08219). Briefly: NVS_LGIC_bGABARa1: NovaScreen (NVS) Ligand-Gated Ion Channel Assay for bovine Gamma-Aminobutyric Acid Type A Receptor BDZ, alpha 1 site (GABARa1) (AID 2283321).
Sequence of bovine Gamma-Aminobutyric Acid Type A Receptor BDZ, alpha 1 site (GABARa1), GABRA1 (gene 780973) (P08219 whole entry, looked up): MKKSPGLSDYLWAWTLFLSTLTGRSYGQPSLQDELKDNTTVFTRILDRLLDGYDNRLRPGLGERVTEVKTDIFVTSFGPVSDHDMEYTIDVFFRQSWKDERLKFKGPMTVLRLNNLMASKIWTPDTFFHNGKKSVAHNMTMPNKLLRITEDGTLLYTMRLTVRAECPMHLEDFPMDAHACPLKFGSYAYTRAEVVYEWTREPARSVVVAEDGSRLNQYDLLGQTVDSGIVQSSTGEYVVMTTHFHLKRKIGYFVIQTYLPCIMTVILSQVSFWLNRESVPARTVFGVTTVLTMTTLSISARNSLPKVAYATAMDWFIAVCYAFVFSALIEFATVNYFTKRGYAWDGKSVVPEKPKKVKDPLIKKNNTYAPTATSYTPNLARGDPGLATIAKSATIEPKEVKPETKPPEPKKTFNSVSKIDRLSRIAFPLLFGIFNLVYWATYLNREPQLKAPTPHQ
Settings: not given
A digest of the protocol: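 Radioligand competition binding on bovine cortical membranes, 0.75 h, filter-based scintillation counting. Primary single concentration 25 uM in duplicate; actives rerun in concentration-response to 50 uM max. Loss of signal fitted versus DMSO.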
`CCCCCCCCCC(=O)O`: the AC50 was 19.7 µM (active). As to `CC(C)(c1ccc(O)cc1)c1ccc(O)cc1`, the call was inactive. Consider `COC(=O)CSc1cc(N=c2sc(=O)n3n2CCCC3)c(F)cc1Cl`, for which the result was inactive.

Tested on in the next experiment: not listed separately
Briefly: CCTE_Harrill_HTTr_Apoptosis_PRF_DMEM_12hr: (Pilot) CCTE's 12-hour Apoptosis Assessment for the High-Throughput Transcriptomics (HTTr) Platform, in MCF-7 cells cultured in phenol red-free DMEM + 10% charcoal-stripped fetal bovine serum, Harrill Lab (AID 2283985; active = hit-call score of the fitted dose curve at least 0.9, where 1 is the maximum; inactive = score below 0.9).
Settings: not given
A digest of the protocol:
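MCF-7 cells in phenol red-free DMEM with 10% charcoal-stripped FBS, eight-point dilution series, 12 h exposure. Caspase-3/7 activation imaged by high content imaging with CellEvent Green reagent; bidirectional fit vs DMSO.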
`CCN(CC)CCOc1ccc(C(=C(Cl)c2ccccc2)c2ccccc2)cc1`: the AC50 is 81.6 µM (active).

As for `Cc1nn(C)c(Oc2ccccc2)c1C=NOCc1ccc(C(=O)OC(C)(C)C)cc1`, the outcome was inactive. With `CC(C)(c1ccc(O)cc1)c1ccc(O)cc1`, the result was inactive.

As a reminder, the AC50 is the concentration giving half of the maximal activity seen.
